Bioassay records deposited in PubChem BioAssay by National Center for Advancing Translational Sciences (NCATS).
The list is not random: actives were taken first. Their share in the collection is about 10%.
NPR1 antag: human Npr1 receptor antagonism. HEK293 hNpr1 GloSensor cGMP, ANP-stimulated luminescence. Potency, µM (top dose mostly 46.3 µM), inactives show top-dose activity change, negative = inhibition, actives largely listed as inhibitors. 76,000 compounds, 1.6% hits; calls by dose curve; note: nearly all actives have a fitted effect of over 60% in size
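HEK293 cells stably expressing human Npr1 and cGMP GloSensor pGS-40F, loaded 2 h with 2% GloSensor reagent, given compound 30 min at room temperature. Luminescence read before and 20 min after 0.1 nM hNppA.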
GPT2 inh: inhibitors of human GPT2 alanine aminotransferase. Q8TD30. Recombinant GPT2, coupled pyruvate oxidase/HRP Amplex Red fluorescence. Potency, µM (highest dose often 57.7 µM), for the others: top-dose activity change, negative = inhibition, usual class: inhibitors. 100,000 compounds, 0.25% hits. AID 1671188; note: nearly all actives have a fitted effect of over 60% in size
Target sequence (Q8TD30 whole entry, looked up): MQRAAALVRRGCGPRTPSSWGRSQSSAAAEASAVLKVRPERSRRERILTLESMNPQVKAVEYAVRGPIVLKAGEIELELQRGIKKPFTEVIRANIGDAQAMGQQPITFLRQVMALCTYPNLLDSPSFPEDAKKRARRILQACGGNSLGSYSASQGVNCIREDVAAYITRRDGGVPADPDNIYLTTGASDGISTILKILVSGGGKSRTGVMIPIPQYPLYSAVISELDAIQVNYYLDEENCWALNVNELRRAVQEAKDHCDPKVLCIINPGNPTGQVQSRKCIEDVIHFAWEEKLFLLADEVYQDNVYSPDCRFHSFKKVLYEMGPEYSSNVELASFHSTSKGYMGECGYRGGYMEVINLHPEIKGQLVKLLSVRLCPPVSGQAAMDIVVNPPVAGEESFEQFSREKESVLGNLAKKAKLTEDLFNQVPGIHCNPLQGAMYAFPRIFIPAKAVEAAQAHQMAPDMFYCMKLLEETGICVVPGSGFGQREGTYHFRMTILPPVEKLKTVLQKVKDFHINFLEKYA
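Fluorescence of coupled pyruvate oxidase/HRP/Amplex Red system (50uM Amplex, 30 min, dark) reports pyruvate formed by GPT2. Enzyme reaction: 10ng/uL GPT2, 2mM L-alanine, 250uM a-KG, 30 min room temperature, pH 7.5; 50uM AOA control.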
HEK cytotox: kills HEK 293 cells. AID 1345083. Potency, µM (doses to about 115 µM), for the others: at the top dose activity change, negative = cytotoxicity, most hits filed as inhibitors. 94,000 compounds, 6.6% hits. HEK 293 viability, ATP luminescence (CellTiter-Glo), 48-72 h; note: nearly all actives have a fitted effect of over 60% in size
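Luminescence from cellular ATP, measured with CellTiter-Glo, indicates HEK 293 viability. Cells plated at 250 cells/well are treated with compound for 48 or 72 hr at 37 degree Celsius before reagent addition.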
NIH3T3 tox: NIH 3T3 cell cytotoxicity; NIH 3T3 viability, CellTiter-Glo ATP luminescence, 48-72 h; Potency, µM (doses to about 96.7 µM), for inactives: top-dose activity change, negative = cytotoxicity, hits mostly inhibitors; 94,000 compounds, 4.3% hits; AID 1345082; note: nearly all actives have a fitted effect of over 55% in size
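NIH 3T3 cells at 400 cells/well received 23 nL of compound by pintool and were incubated 48 or 72 h at 37 °C. Viability was read as ATP-coupled CellTiter-Glo luminescence.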
FLuc inh: inhibitors of firefly (Photinus pyralis) luciferase | P08659 | purified P. pyralis luciferase, luminescence, biochemical | Potency, µM (highest dose often 115 µM), most hits filed as inhibitors | 76,000 compounds, 2.5% hits; note: nearly all actives have a fitted effect of over 65% in size
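Purified P. pyralis luciferase (10nM final) in 50mM Tris acetate pH 7.5, 10mM Mg acetate, 0.01% Tween-20, 0.05% BSA with 10uM D-luciferin and 10uM ATP. Compounds titrated qHTS. Luminescence imaged on CCD.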
Numbers without * were called inactive; i = inactive; ? = inconclusive; · = not tested or not shown; [ ] = remark or other dose. Unless noted, calls come from the whole dose curve; as a rule, active = well fitted curve in the direction sought with a large enough effect; inconclusive = small, poorly fitted or top-dose-only effect, or another doubt; inactive = no such curve, though single readings can be large; an effect the other way counts as inactive or inconclusive. % is set by controls: 0 for no effect and ±100 for the full control effect; potency is the fitted concentration of half-maximal effect.

SMILES	NPR1 antag	GPT2 inh	HEK cytotox	NIH3T3 tox	FLuc inh
COCC(=O)N1CC(C(=O)NCc2cccc(F)c2)CC(c2ccc(F)c(C)c2)C1 (configuration not stated)	-0.1%	i	?	-18.1%	i
CNC(=O)NCCc1ncc(C)n1C1CCCCCC1	3.6%	i	2.5%	-2.6%	i
O=C(c1cccc(F)c1)N1CCCC(n2cc(-c3nc(-c4ccccc4)no3)nn2)C1 (configuration not stated)	?	-12.8%	?	?	?
CCn1ccc(C(=O)N2CCCC2c2nc(C3CCOCC3)no2)n1 (configuration not stated)	1.7%	i	6.8%	-4.7%	i
COc1ccnc(Cn2c(=O)n(CC(C)C)c3ncc(C(=O)O)cc32)c1OC	3.4%	-10.6%	-7.0%	0.4%	i
Cc1ccc(C2NC(=O)N(CC(=O)Nc3ccc(F)c(F)c3)C3=C2C(=O)OC3)cc1 (configuration not stated)	-13.4%	i	20µM*	?	i
O=C(NCc1ccccn1)c1cn2cc(-c3ccccc3)sc2n1	·	4.6%	50.1µM*	?	·
Cc1cc(C(=O)N2CC(Oc3ccc(-c4nc(-c5ccccc5)no4)cc3)C2)n(C)n1	5.62µM*	-24.6%	11.2µM*	?	?
Cc1ccc(-n2c(C3CCN(C(=O)COc4ccc(Cl)cc4)CC3)n[nH]c2=O)cc1	7.0%	-8.5%	-4.7%	2.82µM*	i
Cc1noc(C)c1[S+](=O)([O-])N1CCC2(CC1)COc1ccccc1NC2=O	8.3%	-3.5%	1.7%	-15.5%	i
COCCNC(=O)[C@@H]1Cc2cn(Cc3nccn3C)c3cccc(c23)[C@H](CC(C)C)N1	4.2%[70.6 µM]	2.8%[88.5 µM]	39.8µM*	-21.6%[174 µM]	i
Cc1ccc(Nc2ccnc(N3CCN(C(=O)c4ccc(C)cc4)CC3)n2)cc1	·	0.1%	?	?	·
CCCn1c(C)cnc1CC1CCN(S(=O)(=O)c2ccccc2)C1 (configuration not stated)	4.4%	-14.6%	?	-8.0%	i
O=C(NCCc1ccccn1)C1CCc2sc(C(=O)N3CCCCC3)cc2C1 (configuration not stated)	-2.6%	0.6%	-14.3%	-23.4%	i
CC1=C[C@@H](CNC(=O)Nc2ccc(F)cc2)[C@H](C(C)C)C[C@H]1Cc1nc2c(C)cccc2[nH]1	-22.7%	1.0%	?	39.8µM*	?
Cc1nnc(-c2cc(NCc3cccs3)ccn2)n1C1CCCCC1	2.6%[70.6 µM]	-19.1%[88.5 µM]	?	?	i
CCCc1noc(-c2cn(C3CCN(C(=O)c4cccc(F)c4)CC3)nn2)n1	0.0%	i	-13.1%	35.5µM*	i
CN(C)c1ccc(C(=O)N[C@H]2CO[C@H]3[C@@H]2OC[C@@H]3Nc2nccc(-c3cccs3)n2)cc1	-26.5%	3.2%	44.7µM*	?	?
CCC(=O)N1CCCCCCNC(=O)[C@@H]2C[C@@H](C(=O)NCCc3c[nH]c4ccccc34)C[C@@H]21	-11.6%	i	?	-19.5%	i
Fc1cccc(CN2CCO[C@@H](COc3ccccn3)[C@@H]2c2ccccc2)c1	·	i	?	35.5µM*	·
CCn1nc(-c2ccc3c(c2)OCCO3)nc1N(C)C	0.0%	?	-9.4%	-9.6%	39.8µM*
O=C(c1ccc(Cl)nc1)N1CCC2(CC1)C(=O)NCN2Cc1ccc(Cl)cc1	?	-9.5%	?	-7.8%	i
COC1CN(c2cccc(F)c2)C12CCN(C(=O)CCCc1ccccc1)CC2 (configuration not stated)	1.2%	-4.6%	?	?	i
O=C(c1ccncc1)N1CCC(Oc2ccccc2-c2nc(-c3ccccc3)no2)C1 (configuration not stated)	0.9%	i	39.8µM*	?	?
O=C(O)c1ccnc(-c2ccnc(NCCCN3CCCC3=O)n2)c1	3.8%	i	i	-11.4%	?
SMILES	NPR1 antag	GPT2 inh	HEK cytotox	NIH3T3 tox	FLuc inh
O=C(N[C@H]1CCN2C(=O)c3cc(-c4ccc5c(c4)OCO5)ccc3NC(=O)[C@H]12)c1cccc(F)c1	-10.8%	i	?	79.4µM*	i
O=C(NC[C@H]1OC[C@@H](N(Cc2ccccc2)Cc2ccccc2)[C@@H]1O)Nc1ccccc1	-13.1%[70.6 µM]	-8.4%[88.5 µM]	79.4µM*	?	i
COc1cccc(-c2noc(Nc3cc(C)cc(C)c3)n2)c1OC	-19.3%	-0.9%	?	?	20µM*
COc1cccc(NC(=O)c2cnc3c(c2)N(C(=O)Cc2ccccc2OC)CCC3)c1	-1.9%[70.6 µM]	-19.5%[88.5 µM]	100µM*	-22.5%[138 µM]	?
COCCNC(=O)[C@H]1C[C@H](Oc2ccccc2)CN1Cc1ccc2[nH]ccc2c1	-3.7%	-18.7%	10µM*	?	i
COc1cc(OC)cc(-c2onc(C)c2C(=O)NCCC(c2ccccc2)c2ccccc2)c1	-3.3%	-0.9%	39.8µM*	?	i
O=C(O)c1cccc(-c2cccc(C(F)(F)F)c2)c1	·	-10.6%[88.5 µM]	i	-2.2%[138 µM]	·
COCCNC(=O)c1nc2c(o1)CCN(Cc1cccc(F)c1F)CC2	-0.2%[70.6 µM]	-21.1%[88.5 µM]	-45.4%[172 µM]	?	i
C=CCOc1c(OC)ccc2c1CN(CCOC)C(=O)CCN2CC(O)Cc1ccccc1 (configuration not stated)	·	·	?	-18.5%	·
COc1ccc(-c2noc(-c3nc(C4CC4)no3)n2)cc1	0.4%	i	?	-11.2%	i
COc1ccc(-c2ccnc(N[C@H]3CO[C@H]4[C@@H]3OC[C@@H]4NC(=O)c3ccc4c(c3)OCO4)n2)cc1	?	0.0%	31.6µM*	?	i
CC1=C[C@@H](CNS(=O)(=O)Cc2ccccc2)[C@H](C(C)C)C[C@H]1CC(=O)NCc1ccccn1	1.1%	i	?	?	i
COC(=O)[C@@H]1Cc2c([nH]c3ccccc23)[C@H]2C[C@H](NCCc3cnc[nH]3)C[C@@H](c3ccccc3F)N21	-20.8%	-1.9%	22.4µM*	?	i
COC(=O)[C@@H]1Cc2c([nH]c3ccccc23)[C@H]2C[C@H](N3CCCCC3)C[C@@H](c3ccccc3F)N21	3.5%	-17.2%	?	28.2µM*	i
Cc1ccsc1CN1CCC(Oc2ccccc2-c2nc(-c3ccncc3)no2)C1 (configuration not stated)	-22.6%	i	25.1µM*	31.6µM*	?
CN1CC(C(=O)N2CCc3c(nc(-c4ccncc4)nc3N(C)C)C2)CC1=O (configuration not stated)	1.1%	3.9%[11.5 µM]	-5.0%	-3.0%	i
O=C(c1ccncc1)N1CCC(N2C(=O)C(OCC3CC3)C23CCCCC3)CC1 (configuration not stated)	6.4%	-6.3%	-18.4%	-18.2%	i
CNC(=O)[C@@H]1CN(C(=O)c2nn(C)c3ccccc23)C[C@H]1C1CCN(C)CC1	3.9%	-9.1%	2.4%	i	i
COc1ccc(-c2ccc3c(n2)CN(CCOc2ccccc2)C(=O)CO3)cc1	?	-1.2%[88.5 µM]	?	?	i
